Shown are actives, neighbours in structure and some others; about 1.1% of the full set was active somewhere.
HTR5A inv ctr – inverse agonist of human HTR5A in OPRM1-OPRD1 counter-screen; HTR5A cell line, luminescence, inverse agonism; AID 504634; inhibition, % at 9.3 µM; actives 0.083% (n = 340,000); in the data active = inhibition mostly above about 23%, no sharp cut-off; inactive = mostly below about 18%;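 note: 0% = cells with DMSO and 100% = no-cell wells with DMSO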
OPRM1-OPRD1 inv – inverse agonist of human OPRM1-OPRD1 heterodimerization | P35372+P41143 | cell-based MOR-DOR heterodimer luminescence, inverse agonism | actives 0.21% (n = 340,000) | inhibition, % at 9.3 µM; in the data active = inhibition above about 22%, passing the limit was not always enough;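 note: 0% = cells with DMSO and 100% = wells without cells with DMSO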
OPRM1-OPRD1 ag – OPRM1-OPRD1 heterodimerization agonism | activation, % at 9.3 µM | actives 0.3% (n = 340,000) | AID 504326 | cells, luminescence; in the data active = activation above about 18%;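 note: 0% = vehicle-treated cells and 100% = reference agonist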
HTR5A ag – counter-screen for OPRM1-OPRD1 agonists: human HTR5A agonism. HTR5A agonist assay, luminescence, cell-based. activation, % at 9.3 µM. actives 0.61% (n = 340,000); in the data active = activation mostly above about 9.5%, no sharp cut-off; inactive = mostly below about 7.6%;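 note: 0% = cells with vehicle only and 100% = reference agonist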
The depositor's hits bear a star.

SMILES	HTR5A inv ctr	OPRM1-OPRD1 inv	OPRM1-OPRD1 ag	HTR5A ag
CCCc1nnc(SCC(=O)N2CCOCC2)n1Cc1ccco1	0	-17	3	9.6*
CCCCOc1ccc(CSCCNC(=S)Nc2ccccc2)cc1	-13	-12	2	14*
Cn1c(-c2c(N)n(C3CCCC3)c3nc4ccccc4nc23)nc2ccccc21	9	-40	7	-3
CNC[C@@H](Cc1ccccc1)NC[C@@H](CC1CCCCC1)NCCCc1ccccc1	-50	-126	23*	20*
Cc1cc(C)c(NC(=O)C2CCCN(S(=O)(=O)c3c(C)noc3/C=C/N(C)C)C2)c(C)c1 (configuration not stated)	-13	10	-2	0
O=C(O)c1ccc(N=N/C(=N\Nc2ccc(C(=O)O)cc2)c2ccccc2)cc1	35*	31*	-5	-3
C=CCCC1CN(CCCC)S(=O)(=O)c2c(F)cccc2O1 (configuration not stated)	-10	-3	1	3
Cc1ccc(S(=O)(=O)NCC(=O)OCC(=O)c2ccc(S(=O)(=O)N3CCCCC3)cc2)cc1C	42*	77*	-19	-17
COc1cc(C(=O)ON=C2C3CC4CC(C3)CC2C4)cc(OC)c1OC	-42	-48	10	12*
O=C(Nc1ccn(CCCNCc2ccc3c(c2)OCO3)c(=O)n1)OCc1ccccc1	6	5	-1	-2
Oc1c(Cl)cc(Cl)c2cccnc12	24	-40	8	-9
CCN(CC)S(=O)(=O)c1ccc(NC(=O)Nc2cccc(C(F)(F)F)c2)cc1	13	-31	6	13*
Cc1cc(C(=O)CC#N)c(C)n1-c1ccc(OC(F)F)cc1	-21	17	-3	-2
O=C(COC(=O)c1ccc2c(=O)n3c(nc2c1)CCC3)Nc1ccccc1F	-30	1	0	11*
Cc1cc(-n2c(C)cc(C(=O)CSc3ncnc4ccccc34)c2C)no1	-19	-41	7	16*
COc1ccc(C(CNC(=O)c2ccc(C)c(S(=O)(=O)N3CCCCC3)c2)N2CCCC2)cc1 (configuration not stated)	-15	7	-2	0
O=[N+]([O-])c1ccccc1/C=C/C=N/n1c(-c2ccccc2)n[nH]c1=S	-35	-21	3	13*
CCC(CC)C(=O)c1c[nH]c(C(=O)NCCc2ccccn2)c1	-1	-2	0	13*
COc1ccc(-c2csc(NC(C)=O)n2)cc1OC	-19	10	-2	-2
CCn1c(=O)cc(OCC(=O)Nc2cc(C)ccn2)c2ccccc21	-6	1	0	1
COc1cc(/C(C)=N/NC(=O)c2ccc(CSc3nncn3C)cc2)cc(OC)c1OC	-28	-11	2	10*
COc1cccc(CN2CCCC(C(=O)c3ccc4c(c3)OCO4)C2)c1OC (configuration not stated)	10	2	0	0
COc1ccccc1CC(=O)N1CCN(S(=O)(=O)c2ccccc2)CC1	21	5	-1	13*
O=C(/C=C/c1ccccc1)CCN1CCCCC1	-10	18	-4	3
CCOc1ccc(CCNC(=O)c2ccc(F)c(S(=O)(=O)N3CCOCC3)c2)cc1OCC	9	6	-1	11*
SMILES	HTR5A inv ctr	OPRM1-OPRD1 inv	OPRM1-OPRD1 ag	HTR5A ag
CN(C)/C=C/c1oc2ccc(O)cc2c1[N+](=O)[O-]	30*	41*	-8	-11
COc1ccccc1N1CCN(C(=O)c2ccc3c(Cl)c4c(nc3c2)CCCC4)CC1	-13	-19	3	0
CCCCCCN(C(=O)CCl)c1ccccc1	-7	-271	53*	64*
Cc1ccc(-c2[nH]ncc2CN2CCN(C(=O)c3cccs3)CC2)cc1C	4	22	-4	-2
COC(=O)c1ccc(CNC(=O)COC(=O)C2CC3C=CC2C3)cc1 (configuration not stated)	1	11	-2	0
CC(C)C(Cl)=NOC(=O)Nc1ccc(S(N)(=O)=O)cc1	8	-12	3	-2
CC(NC(=O)c1ccccc1SCC(=O)N1CCCC1)c1ccc(F)cc1 (configuration not stated)	-12	8	-1	1
CC(C)C[C@H](NC(=O)c1nc[nH]c1C(=O)NC1CCN(C(=O)OC(C)(C)C)CC1)C(=O)OCc1ccccc1	-38	-95	17	12*
O=C(NC1CCCCC1)C(c1cccnc1)N(C(=O)CCl)c1cccc(Cl)c1 (configuration not stated)	-76	-183	35*	36*
COc1ccc(NC(=O)CSc2n[nH]c(-c3ccccn3)n2)cc1	-2	16	-3	1
Cc1nn(-c2ccccc2)nc1CNC(=O)C1CC1	2	7	-1	-1
Cc1ccc(C)c(Cn2cnc3c(nnn3-c3ccc(F)cc3)c2=O)c1	-26	-32	6	10*
O=C(Nc1nc(-c2cccc3ccccc23)cs1)c1cnccn1	-26	5	-1	10*
C/C(=N\NC(=O)Cc1ccccc1)c1ccc(Br)s1	3	-24	5	-1
CCN(CC)c1ccc(C(=O)NNC(=O)CN2C(=O)NC3(CCCCC3)C2=O)cc1	22	8	-1	0
CCOc1ccc(N(CC(=O)NCc2ccc(F)cc2)C(=O)CCC(=O)Nc2nccs2)cc1	-11	-7	1	13*
NC(=O)c1ccccc1OCC(=O)Nc1ccc(Cl)c(Cl)c1	-6	7	-1	2
N/C(=N\OC(=O)CSc1ccccc1)c1ccccn1	3	11	-2	-1
COc1ccc(N(CC(=O)NCCSc2ccccn2)S(=O)(=O)c2ccc(C)cc2)cc1OC	-9	14	-3	14*
Cc1nc2cc(C(F)(F)F)ccc2n1C1CCN(CC(=O)N2CCOCC2)CC1	0	9	-2	9.0*
O=C(CSc1ccc2c(c1)OCCO2)Nc1ccc(Br)cn1	-19	7	-1	11*
C/C(=N/NS(=O)(=O)c1ccc(C)cc1)c1c[nH]c2ccccc12	-29	-5	1	11*
CSc1ccccc1NC(=O)c1cc(-c2cccnc2)nc2ccc(Br)cc12	-33	-1	0	13*
CCN(CC)c1ccc2cc(-c3nc4ccccc4[nH]3)c(=O)oc2c1	-25	-6	1	8
O=C(Nc1cccnc1)c1cc(-c2cccc(Br)c2)nc2ccccc12	-7	-51	10	13*
CC(C)(C)C(=O)N1CCC(O)(CS(=O)(=O)Cc2ccc(Cl)cc2)CC1	-38	14	-3	12*
CCOc1ccc(C=NC23CN4CN(CN(C4)C2)C3)cc1	-26	-14	3	2
c1nc(C2CCCCC2)cc2cc3c(cc12)OCO3	13	-22	5	-4

Assay outcomes deposited in PubChem BioAssay by The Scripps Research Institute Molecular Screening Center.
